Test results from PubChem BioAssay AID720709 (National Center for Advancing Translational Sciences (NCATS), 2013).
Hit rate of the full screen: of about 360,000 compounds, about 520 (0.14%) were called active. Not shown: some 3% with an inconclusive outcome. This is one part of a sample in which actives are shown more often than they occur. Values without a mark were called inactive. Calls come from the whole dose curve; as a rule, active = well fitted inhibition curve with a large enough effect; inconclusive = small, poorly fitted or top-dose-only effect; inactive = no such curve, though single readings can be large or run the other way.

Molecular target: Rap guanine nucleotide exchange factor 3 (Homo sapiens) (UniProt O95398)
Sequence (O95398 whole entry, looked up): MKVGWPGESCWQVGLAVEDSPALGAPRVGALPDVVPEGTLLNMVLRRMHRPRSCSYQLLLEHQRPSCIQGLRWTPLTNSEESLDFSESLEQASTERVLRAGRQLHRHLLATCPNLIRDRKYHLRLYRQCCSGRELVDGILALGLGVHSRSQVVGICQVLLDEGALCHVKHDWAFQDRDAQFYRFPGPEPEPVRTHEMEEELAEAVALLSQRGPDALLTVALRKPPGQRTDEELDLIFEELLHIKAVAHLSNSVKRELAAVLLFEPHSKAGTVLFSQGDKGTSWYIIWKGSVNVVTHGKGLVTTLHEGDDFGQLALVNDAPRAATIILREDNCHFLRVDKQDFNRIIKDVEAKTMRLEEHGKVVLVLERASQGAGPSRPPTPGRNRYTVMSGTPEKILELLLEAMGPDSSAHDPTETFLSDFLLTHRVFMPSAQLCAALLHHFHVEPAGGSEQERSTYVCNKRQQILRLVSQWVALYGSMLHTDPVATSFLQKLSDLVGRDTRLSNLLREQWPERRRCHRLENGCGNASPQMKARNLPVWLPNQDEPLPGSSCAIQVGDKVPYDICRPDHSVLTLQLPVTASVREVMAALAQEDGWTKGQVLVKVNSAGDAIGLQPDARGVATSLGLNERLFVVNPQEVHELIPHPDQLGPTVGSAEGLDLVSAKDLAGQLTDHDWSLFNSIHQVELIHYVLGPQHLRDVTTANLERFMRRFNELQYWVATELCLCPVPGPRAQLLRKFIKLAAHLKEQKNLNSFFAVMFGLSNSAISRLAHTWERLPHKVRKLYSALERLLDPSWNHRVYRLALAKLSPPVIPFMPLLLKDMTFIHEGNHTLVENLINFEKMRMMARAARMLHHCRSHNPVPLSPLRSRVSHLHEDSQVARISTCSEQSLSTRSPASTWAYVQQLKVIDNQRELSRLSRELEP
Assay: qHTS for Antagonist of cAMP-regulated guanine nucleotide exchange factor 3 (EPAC1): primary screen; note: nearly all actives have a fitted effect of over 50% in size
Conditions: EPAC1 GEF assay, Rap1b-BODIPY-GDP exchange fluorescence; series mostly up to 115 µM; activity change, negative = inhibition: at the top concentration
Excerpt: In multi-cellular eukaryotic organisms, the effects of cAMP are transduced by two ubiquitously-expressed intracellular cAMP receptors, the classic protein kinase A/cAMP-dependent protein kinase (PKA/cAPK) and the more recently discovered exchange protein directly activated by cAMP/cAMP-regulated guanine nucleotide exchange factor (EPAC/cAMP-GEF). Both PKA and EPAC are ubiquitously expressed in all tissues, and an increase in intracellular cAMP levels will lead to the activation of both PKA and EPAC. Therefore, careful dissections of the individual role and relative contribution of EPAC and PKA within the overall cAMP signaling in various model systems are critical for further elucidating the mechanism of cAMP signaling. To date no EPAC-specific antagonists and agonist, as well as isoform-specific agonists have been reported, and developing EPAC-specific pharmacological probes to determine the physiological functions that EPAC play in the overall cAMP-mediated signaling remains a major challenge within the research field. Furthermore, identified regulators of EPAC may lead to new mechanism-based therapeutic strategies specifically targeting the EPAC / cAMP-signaling components as EPAC has been implicated to play important roles in major human pathological conditions such as diabetes, heart disease, and cancer. This qHTS will be used to screen the Molecular Libraries Small Molecule Repository (MLSMR) as a concentration-titration series using the NCGC unique quantitative screening (qHTS) platform to find inhibitors for EPAC1. In addition, this assay will also be used as a counterscreen for the EPAC2 qHTS. This fluorescent based assay is developed and validated for EPAC1 that measures exchange using EPAC effector Rap1 complex with BODIPY-GDP, a GDP analog with a tethered fluorophores. Inhibitors are identified by monitoring the change in fluorescence signal as the exchanged free BODIPY-GDP has a reduced fluorescence compared to Rap1-bound BODIPY-GDP. Decrease in signal (inhibition) is the desired outcome for the EPAC1 antagonist while no activity in this assay is desired for the EPAC2 antagonist counterscreen. de Rooij, J., Zwartkruis, F. J., Verheijen, M. H., Cool, R. H., Nijman, S. M., Wittinghofer, A., and Bos, J.L. (1998) Nature 396, 474-477 [2] Kawasaki, H., Springett, G. M., Mochizuki, N., Toki, S., Nakaya, M., Matsuda, M., Housman, D. E., and Graybiel, A. M. (1998) Science 282, 2275-2279 NIH Chemical Genomics Center [NCGC] NIH Molecular Libraries Probe Centers Network [MLPCN] MLPCN Grant: NS066510 Assay Submitter (PI): Xiaodong Cheng, The University of Texas, Medical Branch
Briefly, three uL of reagents (100 nM EPAC1, 250 nM RAP1B-BODIPY-GDP, 50 uM GDP) were dispensed into a 1536-well Greiner black solid-bottom medium binding assay plate. Controls and test compounds (23 nL) were transferred to the plate via a Kalypsys pin tool equipped with a 1536-pin array. The plates were centrifuged at 1,000 rpm for 15 seconds followed by 5 minute incubation at room temperature. The assay plates were read at 5 minute intervals for 30 minutes in the ViewLux plate reader using 480nm excitation and 540nm emission filters. The results were normalized to the […] positive control ATA and DMSO.
Potency is the fitted concentration of half-maximal effect.

Row | SMILES | activity change, negative = inhibition [%] | Potency
1 | CC1(C(=O)NCc2ccccc2)CSCC(=O)N1CCCN1CCOCC1 (stereo not drawn) | -14.7 | –
2 | CCc1nnc(NS(=O)(=O)c2ccc(NC(=O)c3cccc(OC(F)(F)C(F)F)c3)cc2)s1 | 6.32 | –
3 | Cc1ccc2nc(-c3ccco3)c(Cc3cccc(Cl)c3)n2c1 | -18.2 | –
4 | Cc1ccc(S(=O)(=O)N[C@H](CO)C(C)C)cc1 | -3.21 | –
5 | C#CCOCCOCCOCCNc1nc(N2CCN(C(=O)[C@H](CO)n3cc([C@@H](N)C(C)C)nn3)CC2)nc(N2CCN(C(=O)[C@H](CCC(=O)O)n3cc([C@@H](N)[C@H](C)CC)nn3)CC2)n1 | -7.4 | –
6 | CC(C)C1C(=O)N(Cc2cn(CCC3OCCO3)nn2)CCS(=O)(=O)N1Cc1ccc(-c2ccccc2C(F)(F)F)cc1 (stereo not drawn) | -16.9 | –
7 | CN(C)S(=O)(=O)c1cccc(C(=O)OCC(=O)N2CCCC2=O)c1 | -1.48 | –
8 | COc1ccc(C(=O)NCC[N+](C)(C)C)cc1 | 4.59 | –
9 | C=CCC[C@@H](CCCCC)OC(=O)/C=C/[C@@H](O)[C@H](O)C[C@H](O)CC=C | -3.19 | –
10 | O=C(Nc1ccc(S(=O)(=O)Nc2nccs2)cc1)c1cc(=O)[nH]c2ccccc12 | -5.17 | –
11 | CCOC(=O)N1C(=O)C[C@](Sc2ccc(C)cc2)(C(=O)OC)[C@H]1c1ccccc1 | -13.4 | –
12 | COc1ccc2c(C)c(CCC(=O)NC3CC3)c(=O)oc2c1C | -3.71 | –
13 | C#CCOCCOCCOCCNc1nc(N2CCN(C(=O)CCCCCCCCCCNC(=O)[C@H]([C@@H](C)CC)n3cc(CCCCN=C(N)N)nn3)CC2)nc(N2CCN(C(=O)CCCCCCCCCCNC(=O)[C@H](CO)n3cc(CCCSC)nn3)CC2)n1 | – | 44.7 µM (active)
14 | O=c1[nH]c(SCc2cccc(F)c2)nc2ccccc12 | -4.22 | –
15 | O=C(C[C@H]1CC[C@@H](NC(=O)c2ccncc2)[C@@H](CO)O1)NCC1CC1 | -10.8 | –
16 | CC1=C(C(=O)N(C(C)C)C(C)C)CC(CC(=O)NCCCCc2ccccc2)C(=O)N1CCC1=CCCCC1 (stereo not drawn) | -21.9 | –
17 | COc1ccc(OC)c(CN2C(=O)CCC2(C)c2nnnn2Cc2ccccc2)c1 (stereo not drawn) | 38.3 | –
18 | CN1OC[C@@H]2CN(S(=O)(=O)c3cccc4ccccc34)[C@H](c3ccc(N4CCCCC4)cc3)C[C@@H]21 | 1.95 | –
19 | Nc1nc2ncccn2c1-c1ccccc1 | -20.8 | –
20 | O=c1ccc2c(-c3ccccc3S(=O)(=O)O)c3ccc(O)c(O)c3oc-2c1O | – | 56.2 µM (active)

Row | SMILES | activity change, negative = inhibition [%] | Potency
21 | COC(=O)[C@@]12C[C@@H](CC(=O)NCCCCc3ccccc3)C(=O)N(CCc3ccc(OC)c(OC)c3)C1=CCC(C)(C)C2 | -23.2 | –
22 | CCOC(=O)[C@]12CCC=C1N(Cc1ccco1)C(=O)[C@H](CC(=O)N1CCSCC1)C2 | -20.2 | –
23 | CCCNC(=O)C[C@@H]1CC[C@@H]2[C@H](COC[C@H](O)CN2C(=O)c2cc(Cl)cc(Cl)c2)O1 | -0.835 | –
24 | Cc1cccc(C)c1NC(=O)C(c1cccc2ccccc12)n1c(=O)c(-c2ccco2)nc2ccccc21 (stereo not drawn) | -20.9 | –
25 | COC(=O)C[C@@H]1C=C[C@@H](NS(=O)(=O)c2cccc(OC)c2)[C@@H](CO)O1 | -27.2 | –
26 | CCc1oc(-c2ccc(OC)cc2)c(C(=O)OCCCCCO)c1C(C)OCCO (stereo not drawn) | -11.4 | –
27 | CCNC(=O)c1cc2c(c(-c3cccc(-c4cncnc4)c3)n1)[C@H](CCO)N(C(C)=O)C2 | -10.6 | –
28 | Cc1cc(Br)cn2c(Cc3ccsc3)c(-c3ccc(C#N)cc3)nc12 | -4.89 | –
29 | COC(=O)C1=CN(c2c(C)cc(C)cc2C)C(N)=C(C#N)C1c1cccc(F)c1 (stereo not drawn) | 7.23 | –
30 | CO[C@@H]1CN(C)C(=O)c2cc(NC(=O)C3CC3)ccc2OC[C@H](C)N(C(=O)CN2CCOCC2)C[C@@H]1C | -0.664 | –
31 | COc1ccc(C(=O)C(OP(=O)(OC)OC)c2ccccc2OC)cc1 (stereo not drawn) | -3.79 | –
32 | COC(=O)[C@]12CCCCC=C1N(Cc1cccc3ccccc13)C(=O)[C@H](CC(=O)N1CCOCC1)C2 | -27.4 | –
33 | C=C1C(=O)OC2C1CCC(C)=CCCC1(C)OC21 (stereo not drawn) | -16.4 | –
34 | COc1ccc(C2OC(CCc3ccccc3)Cc3[nH]c(=S)[nH]c(=O)c32)cc1 (stereo not drawn) | -21.1 | –
35 | CCc1c(-c2ccc(F)cc2)ncn1Cc1cccc(-c2ccccc2)c1 | -18.4 | –
36 | CCCCCc1c(-c2ccc(OC)c(OC)c2)ncn1CCc1ccccc1OC | -9.08 | –
37 | COC(=O)[C@@]12C[C@@H](CC(=O)NCc3cccc(C(F)(F)F)c3)C(=O)N(Cc3ccco3)C1=CCC(C)(C)C2 | -20.9 | –
38 | O=C(C(=O)N1CCN(c2ccccc2)CC1)c1ccc2c(c1)OCO2 | 1.25 | –
39 | COC(=O)c1ccc2nc(-c3ccc(F)cc3)c(Cc3ccc(C)cc3)n2c1 | 4.03 | –
40 | CCOC(=O)[C@]12CCC=C1N(Cc1cccc3ccccc13)C(=O)[C@H](CC(=O)NCc1cccc(C(F)(F)F)c1)C2 | -22.9 | –

Row | SMILES | activity change, negative = inhibition [%] | Potency
41 | COC(=O)[C@]12CCCCC=C1N(Cc1ccc3c(c1)OCO3)C(=O)[C@H](CC(=O)N1CCOCC1)C2 | -8.74 | –
42 | COC(=O)C1(C(=O)OC)C[C@H](c2ccccc2)N(Cc2ccccc2OC)[C@@H]1c1ccccc1 | -3.05 | –
43 | CCCCNC(=O)C[C@@H]1C[C@@]2(C(=O)OCC)CCC=C2N(Cc2ccco2)C1=O | -9.69 | –
44 | CC1(C(=O)Nc2ccc3c(c2)OCCO3)CSCC(=O)N1CCOc1ccccc1 (stereo not drawn) | 9.55 | –
45 | CCOC(=O)N1CCN(C(=O)C[C@@H]2C[C@@]3(C(=O)OC)CC(C)(C)CC=C3N(Cc3ccco3)C2=O)CC1 | 12.7 | –
46 | COc1ccc(C(C#N)=C2C=CC(=NO)c3ccccc32)cc1 | -2.56 | –
47 | CCCCC[C@H](C)N1C[C@@H](COCc2ccccc2)Oc2cc(N3CCC[C@@H]3CO)ccc2S1(=O)=O | 10.1 | –
48 | OC(c1ccccc1)(c1ccccc1)C1CCN(CCCOc2ccccc2)CC1 | 16.4 | –
49 | Cc1[nH]c2ccccc2c1C(=O)c1cc([C@H](NC(=O)OC(C)(C)C)C(C)C)sc1N | -13.3 | –
50 | CCOc1ccc(C(=O)Nc2ccc(S(=O)(=O)Nc3cc(C)on3)cc2)cc1 | -4.54 | –
51 | O=C(C[C@H]1CC[C@H]2[C@@H](COC[C@H](O)CN2C(=O)c2ccccn2)O1)N1CCN(c2ccccc2)CC1 | 10.9 | –
52 | CC(=O)CSc1nc(CCc2ccccc2)c(C#N)c(=O)[nH]1 | -14.8 | –
53 | O=C(NCc1ccccc1)C1c2ccccc2OCC(=O)N1CCCN1CCOCC1 (stereo not drawn) | -7.15 | –
54 | CC(C)NC(=O)N1Cc2cc(C(=O)NCC(F)(F)F)nc(-c3cccc(-c4cc5ccccc5o4)c3)c2[C@@H]1CCO | 7.65 | –
55 | CCCCC[C@H](C)N1C[C@@H](COCc2ccccc2)Oc2cc(N3CC[C@@H](N(C)C)C3)ccc2S1(=O)=O | -13.4 | –
56 | C[N+](C)(C)CCNC(=O)c1c[nH]c2ccccc12 | -10.3 | –
57 | O=C(Nc1ccc(S(=O)(=O)Nc2nccs2)cc1)c1cc(-c2ccncc2)nc2ccccc12 | – | 79.4 µM (active)
58 | COc1ccc(CC(N)c2csc(NC(=O)Nc3ccc(C(C)C)cc3)n2)cc1 (stereo not drawn) | -15.8 | –
